# Laboratory results reported in ChEMBL document CHEMBL1961873, “Compounds: GSK PKIS; Assays: Nanosyn kinase panel” (2012).
# Assays:
# [1] = target: Mitogen-activated protein kinase kinase kinase kinase 4 (Homo sapiens) (UniProt O95819); details: at 1 µM;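 also: reported figure is an averaged inhibition value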
# [2] = target: Dual specificity mitogen-activated protein kinase kinase 1 (Homo sapiens) (UniProt Q02750); details: at 0.1 µM
# [3] = target: Dual specificity mitogen-activated protein kinase kinase 1 (Homo sapiens) (UniProt Q02750); details: at 1 µM
# [4] = target: Misshapen-like kinase 1 (Homo sapiens) (UniProt Q8N4C8); details: at 0.1 µM
# [5] = target: Misshapen-like kinase 1 (Homo sapiens) (UniProt Q8N4C8); details: at 1 µM
# [6] = target: T1, Serine/threonine-protein kinase 4 (Homo sapiens) (UniProt Q13043); details: at 0.1 µM
# T1 sequence (whole entry): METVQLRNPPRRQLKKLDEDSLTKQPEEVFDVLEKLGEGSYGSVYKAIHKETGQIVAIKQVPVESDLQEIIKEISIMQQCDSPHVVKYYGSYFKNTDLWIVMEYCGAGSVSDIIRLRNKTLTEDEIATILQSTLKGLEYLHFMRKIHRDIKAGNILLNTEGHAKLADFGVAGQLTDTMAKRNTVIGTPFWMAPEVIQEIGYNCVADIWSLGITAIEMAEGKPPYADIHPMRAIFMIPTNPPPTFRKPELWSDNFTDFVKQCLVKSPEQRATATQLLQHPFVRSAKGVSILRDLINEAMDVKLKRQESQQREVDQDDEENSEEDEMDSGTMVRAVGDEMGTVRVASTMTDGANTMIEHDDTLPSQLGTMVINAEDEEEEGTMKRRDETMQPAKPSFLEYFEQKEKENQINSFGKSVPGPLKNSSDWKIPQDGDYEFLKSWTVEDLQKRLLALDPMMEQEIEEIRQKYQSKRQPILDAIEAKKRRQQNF
# [7] = target: T1, Serine/threonine-protein kinase 4 (Homo sapiens); details: at 1 µM
# [8] = target: T2, Serine/threonine-protein kinase 3 (Homo sapiens) (UniProt Q13188); details: at 0.1 µM
# T2 sequence (whole entry): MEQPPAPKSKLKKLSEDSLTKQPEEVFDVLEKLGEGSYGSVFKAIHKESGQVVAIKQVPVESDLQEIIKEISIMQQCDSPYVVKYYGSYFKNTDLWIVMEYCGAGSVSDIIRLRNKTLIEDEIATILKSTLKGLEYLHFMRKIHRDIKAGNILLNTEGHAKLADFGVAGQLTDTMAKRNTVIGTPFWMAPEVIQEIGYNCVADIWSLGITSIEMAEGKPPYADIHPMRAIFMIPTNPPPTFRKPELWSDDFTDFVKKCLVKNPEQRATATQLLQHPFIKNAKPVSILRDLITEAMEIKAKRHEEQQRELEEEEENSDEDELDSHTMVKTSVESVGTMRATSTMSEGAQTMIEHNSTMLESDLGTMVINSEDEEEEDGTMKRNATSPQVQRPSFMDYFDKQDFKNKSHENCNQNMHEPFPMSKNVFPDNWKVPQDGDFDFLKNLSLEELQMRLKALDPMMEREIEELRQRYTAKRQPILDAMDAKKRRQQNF
# [9] = target: T2, Serine/threonine-protein kinase 3 (Homo sapiens); details: at 1 µM
# [10] = target: Serine/threonine-protein kinase 26 (Homo sapiens) (UniProt Q9P289); details: at 0.1 µM
# [11] = target: Serine/threonine-protein kinase 26 (Homo sapiens) (UniProt Q9P289); details: at 1 µM
# [12] = target: Serine/threonine-protein kinase PAK 1 (Homo sapiens) (UniProt Q13153); details: at 0.1 µM
# [13] = target: Serine/threonine-protein kinase PAK 1 (Homo sapiens) (UniProt Q13153); details: at 1 µM
# [14] = target: Serine/threonine-protein kinase PAK 2 (Homo sapiens) (UniProt Q13177); details: at 0.1 µM
# [15] = target: Serine/threonine-protein kinase PAK 2 (Homo sapiens) (UniProt Q13177); details: at 1 µM
# [16] = target: Serine/threonine-protein kinase PAK 3 (Homo sapiens) (UniProt O75914); details: at 0.1 µM
# [17] = target: Serine/threonine-protein kinase PAK 3 (Homo sapiens) (UniProt O75914); details: at 1 µM
# [18] = target: Serine/threonine-protein kinase PAK 5 (Homo sapiens) (UniProt Q9P286); details: at 0.1 µM
# [19] = target: Serine/threonine-protein kinase PAK 5 (Homo sapiens) (UniProt Q9P286); details: at 1 µM
# [20] = target: Serine/threonine-protein kinase PAK 6 (Homo sapiens) (UniProt Q9NQU5); details: at 0.1 µM;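 also: mean PAK6 inhibition reported from the GSK PKIS screen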
# Sequence of Serine/threonine-protein kinase PAK 6 (Homo sapiens) (Q9NQU5 whole entry, looked up): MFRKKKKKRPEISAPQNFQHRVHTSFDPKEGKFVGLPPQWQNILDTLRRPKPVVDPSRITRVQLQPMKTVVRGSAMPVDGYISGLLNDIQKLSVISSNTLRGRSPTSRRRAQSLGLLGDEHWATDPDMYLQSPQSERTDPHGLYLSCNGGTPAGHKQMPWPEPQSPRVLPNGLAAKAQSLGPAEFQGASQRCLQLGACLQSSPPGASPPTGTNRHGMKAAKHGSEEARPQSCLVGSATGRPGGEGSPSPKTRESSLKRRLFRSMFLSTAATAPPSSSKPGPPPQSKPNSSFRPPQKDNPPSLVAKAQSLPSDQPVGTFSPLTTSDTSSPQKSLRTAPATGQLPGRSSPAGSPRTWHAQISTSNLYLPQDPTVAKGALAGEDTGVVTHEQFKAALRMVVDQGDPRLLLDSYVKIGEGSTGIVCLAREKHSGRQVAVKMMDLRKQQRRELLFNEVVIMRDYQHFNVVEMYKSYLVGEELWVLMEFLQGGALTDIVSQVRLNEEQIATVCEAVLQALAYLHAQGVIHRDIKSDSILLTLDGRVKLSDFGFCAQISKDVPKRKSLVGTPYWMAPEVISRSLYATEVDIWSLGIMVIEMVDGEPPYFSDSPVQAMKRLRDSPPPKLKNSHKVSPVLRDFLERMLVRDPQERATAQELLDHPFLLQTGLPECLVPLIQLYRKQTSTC
# Sequence of Serine/threonine-protein kinase PAK 1 (Homo sapiens) (Q13153 whole entry): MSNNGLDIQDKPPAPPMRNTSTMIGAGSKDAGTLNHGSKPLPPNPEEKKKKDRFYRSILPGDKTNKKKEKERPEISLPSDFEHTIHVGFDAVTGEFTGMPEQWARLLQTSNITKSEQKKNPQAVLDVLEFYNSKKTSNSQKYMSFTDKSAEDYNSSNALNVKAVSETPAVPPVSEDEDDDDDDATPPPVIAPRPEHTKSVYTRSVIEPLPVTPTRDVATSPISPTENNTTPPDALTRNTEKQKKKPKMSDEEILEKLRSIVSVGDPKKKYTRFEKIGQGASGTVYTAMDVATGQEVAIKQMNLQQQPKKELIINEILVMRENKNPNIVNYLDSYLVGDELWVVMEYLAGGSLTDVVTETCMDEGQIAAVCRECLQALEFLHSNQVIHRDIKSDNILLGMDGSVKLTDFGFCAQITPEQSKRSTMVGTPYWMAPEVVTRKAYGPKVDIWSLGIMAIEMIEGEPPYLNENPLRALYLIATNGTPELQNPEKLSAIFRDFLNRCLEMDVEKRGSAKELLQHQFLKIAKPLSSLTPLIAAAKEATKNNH
# Sequence of Misshapen-like kinase 1 (Homo sapiens) (Q8N4C8 whole entry, looked up): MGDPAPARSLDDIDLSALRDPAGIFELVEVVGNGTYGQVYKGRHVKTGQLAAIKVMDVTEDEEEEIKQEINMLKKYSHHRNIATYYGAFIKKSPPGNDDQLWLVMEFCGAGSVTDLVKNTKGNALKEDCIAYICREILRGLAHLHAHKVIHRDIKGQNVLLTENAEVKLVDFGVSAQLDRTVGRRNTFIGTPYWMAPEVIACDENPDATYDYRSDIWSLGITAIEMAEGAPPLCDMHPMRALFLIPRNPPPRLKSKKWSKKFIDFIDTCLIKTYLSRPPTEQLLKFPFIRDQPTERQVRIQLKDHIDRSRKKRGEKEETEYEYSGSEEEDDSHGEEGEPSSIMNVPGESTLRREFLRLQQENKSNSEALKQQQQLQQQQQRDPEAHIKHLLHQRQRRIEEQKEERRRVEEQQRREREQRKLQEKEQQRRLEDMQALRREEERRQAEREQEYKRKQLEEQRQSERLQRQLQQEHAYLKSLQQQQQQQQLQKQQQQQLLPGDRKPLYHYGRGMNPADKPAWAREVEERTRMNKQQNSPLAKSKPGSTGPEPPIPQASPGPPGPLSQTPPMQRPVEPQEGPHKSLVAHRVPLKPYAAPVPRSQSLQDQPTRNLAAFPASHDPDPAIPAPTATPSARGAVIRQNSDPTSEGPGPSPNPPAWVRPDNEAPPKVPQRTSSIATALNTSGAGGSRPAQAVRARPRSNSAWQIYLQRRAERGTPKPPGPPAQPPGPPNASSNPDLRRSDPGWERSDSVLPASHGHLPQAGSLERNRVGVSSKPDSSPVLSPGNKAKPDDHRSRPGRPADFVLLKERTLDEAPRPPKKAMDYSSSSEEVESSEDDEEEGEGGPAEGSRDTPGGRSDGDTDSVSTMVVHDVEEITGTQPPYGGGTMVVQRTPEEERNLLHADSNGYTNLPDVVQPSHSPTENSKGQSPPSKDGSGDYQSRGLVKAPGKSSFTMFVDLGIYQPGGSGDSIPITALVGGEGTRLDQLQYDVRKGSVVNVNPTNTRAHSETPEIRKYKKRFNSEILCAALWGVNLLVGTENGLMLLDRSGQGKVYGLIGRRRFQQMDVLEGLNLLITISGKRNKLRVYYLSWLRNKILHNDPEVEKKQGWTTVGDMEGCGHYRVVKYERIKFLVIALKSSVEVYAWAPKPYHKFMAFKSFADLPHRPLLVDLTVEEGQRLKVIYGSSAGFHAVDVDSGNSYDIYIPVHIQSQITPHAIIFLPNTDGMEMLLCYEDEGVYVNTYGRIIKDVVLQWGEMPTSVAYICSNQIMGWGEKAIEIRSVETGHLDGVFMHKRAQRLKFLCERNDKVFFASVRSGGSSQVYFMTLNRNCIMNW
# Sequence of Serine/threonine-protein kinase PAK 2 (Homo sapiens) (Q13177 whole entry): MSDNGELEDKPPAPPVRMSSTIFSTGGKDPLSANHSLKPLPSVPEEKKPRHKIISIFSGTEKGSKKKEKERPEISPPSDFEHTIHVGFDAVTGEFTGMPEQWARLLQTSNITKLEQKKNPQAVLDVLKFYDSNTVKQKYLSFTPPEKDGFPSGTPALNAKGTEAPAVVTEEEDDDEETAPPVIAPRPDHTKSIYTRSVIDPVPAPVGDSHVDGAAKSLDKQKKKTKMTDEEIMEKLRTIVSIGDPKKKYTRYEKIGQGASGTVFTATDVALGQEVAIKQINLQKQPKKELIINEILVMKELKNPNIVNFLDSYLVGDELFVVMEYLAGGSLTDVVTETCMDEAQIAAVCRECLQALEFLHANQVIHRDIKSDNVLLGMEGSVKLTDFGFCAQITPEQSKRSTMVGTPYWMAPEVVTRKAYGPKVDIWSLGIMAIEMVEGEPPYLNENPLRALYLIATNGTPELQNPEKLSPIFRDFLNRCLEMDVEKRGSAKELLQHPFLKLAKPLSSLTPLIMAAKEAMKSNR
# Sequence of Serine/threonine-protein kinase PAK 3 (Homo sapiens) (O75914 whole entry, looked up): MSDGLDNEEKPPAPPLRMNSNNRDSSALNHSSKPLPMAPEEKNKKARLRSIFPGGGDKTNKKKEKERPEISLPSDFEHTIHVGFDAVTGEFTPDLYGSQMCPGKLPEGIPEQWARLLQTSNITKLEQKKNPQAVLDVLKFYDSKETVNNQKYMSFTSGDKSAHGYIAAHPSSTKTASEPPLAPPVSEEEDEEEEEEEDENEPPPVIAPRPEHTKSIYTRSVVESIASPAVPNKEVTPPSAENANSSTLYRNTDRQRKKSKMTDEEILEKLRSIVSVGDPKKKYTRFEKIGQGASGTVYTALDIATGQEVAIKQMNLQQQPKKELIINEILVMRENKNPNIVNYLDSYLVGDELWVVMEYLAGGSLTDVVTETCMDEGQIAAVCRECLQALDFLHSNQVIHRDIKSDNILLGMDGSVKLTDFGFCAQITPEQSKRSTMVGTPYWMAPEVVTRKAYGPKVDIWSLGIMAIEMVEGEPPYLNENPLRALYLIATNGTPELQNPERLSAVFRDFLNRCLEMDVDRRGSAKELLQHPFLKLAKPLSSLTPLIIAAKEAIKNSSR
# Sequence of Serine/threonine-protein kinase PAK 5 (Homo sapiens) (Q9P286 whole entry, looked up): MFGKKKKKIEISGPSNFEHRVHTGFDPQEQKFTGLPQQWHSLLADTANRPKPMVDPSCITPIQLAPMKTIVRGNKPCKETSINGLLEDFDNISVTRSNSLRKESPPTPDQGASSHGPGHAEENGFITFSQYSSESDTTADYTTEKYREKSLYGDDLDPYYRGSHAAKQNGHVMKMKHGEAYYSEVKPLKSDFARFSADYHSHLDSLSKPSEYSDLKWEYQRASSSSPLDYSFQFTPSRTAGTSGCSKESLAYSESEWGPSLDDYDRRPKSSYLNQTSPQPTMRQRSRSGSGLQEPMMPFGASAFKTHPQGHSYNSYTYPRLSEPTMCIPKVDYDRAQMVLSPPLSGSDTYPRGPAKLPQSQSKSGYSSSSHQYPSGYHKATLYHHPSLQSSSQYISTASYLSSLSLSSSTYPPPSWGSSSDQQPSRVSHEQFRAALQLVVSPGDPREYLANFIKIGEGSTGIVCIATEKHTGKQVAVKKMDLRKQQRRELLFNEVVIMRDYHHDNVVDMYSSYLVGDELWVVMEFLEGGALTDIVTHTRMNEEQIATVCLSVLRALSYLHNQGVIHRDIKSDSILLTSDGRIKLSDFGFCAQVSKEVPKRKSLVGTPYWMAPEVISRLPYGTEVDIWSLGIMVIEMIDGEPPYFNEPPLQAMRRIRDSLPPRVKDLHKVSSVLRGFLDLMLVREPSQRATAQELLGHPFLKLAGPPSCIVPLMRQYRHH
# Sequence of Dual specificity mitogen-activated protein kinase kinase 1 (Homo sapiens) (Q02750 whole entry): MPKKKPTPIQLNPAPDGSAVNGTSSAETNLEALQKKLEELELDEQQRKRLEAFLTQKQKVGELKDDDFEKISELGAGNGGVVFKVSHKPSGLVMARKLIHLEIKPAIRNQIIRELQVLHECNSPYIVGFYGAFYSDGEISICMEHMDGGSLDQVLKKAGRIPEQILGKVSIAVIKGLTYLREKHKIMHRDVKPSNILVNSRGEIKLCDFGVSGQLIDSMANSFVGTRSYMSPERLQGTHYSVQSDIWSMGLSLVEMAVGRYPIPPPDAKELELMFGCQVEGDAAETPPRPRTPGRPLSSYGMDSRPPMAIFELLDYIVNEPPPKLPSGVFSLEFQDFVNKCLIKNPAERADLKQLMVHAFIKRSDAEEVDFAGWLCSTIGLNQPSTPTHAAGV
SMILES,inhibition [1] [%],inhibition [2] [%],inhibition [3] [%],inhibition [4] [%],inhibition [5] [%],inhibition [6] [%],inhibition [7] [%],inhibition [8] [%],inhibition [9] [%],inhibition [10] [%],inhibition [11] [%],inhibition [12] [%],inhibition [13] [%],inhibition [14] [%],inhibition [15] [%],inhibition [16] [%],inhibition [17] [%],inhibition [18] [%],inhibition [19] [%],inhibition [20] [%]
Fc1ccc(-c2ncn(C3CCNCC3)c2-c2ccnc(Oc3ccc(F)c(F)c3)n2)cc1,10.9,3.03,3.8,8.56,12,7.1,7.9,10.2,9.55,1.93,5.23,5.03,4.33,0.93,1.83,4.91,5.71,1.64,0.29,–
NS(=O)(=O)c1ccc(Nc2cc(-c3ccc(O)c(F)c3)n[nH]2)cc1,76.2,-2.69,-3.65,11.6,65.7,-1.34,12.6,-1.84,9.64,0.95,3.14,-5.59,-0.83,-1.12,-1.29,-4.62,-3.25,-6.87,-2.39,1.44
N#Cc1ccc(Oc2nccc(-c3c(-c4ccc(F)cc4)ncn3C3CCNCC3)n2)cc1,5.64,4.35,3.84,6.9,7.67,3.35,4.07,5.75,4.78,-1.67,-2.91,7.47,7.87,1.65,2.68,4.55,4.04,2.41,0.4,-4.78
O=C1NC(=O)C(c2cccc(Cl)c2)=C1Nc1ccc(Cl)c(C(=O)O)c1,8.37,5.3,2.84,4.74,7.9,5.13,7.28,6.05,9.28,0.55,0.53,4.41,6.62,2.04,0.87,3.53,3.74,0.06,0.5,-2.69
COc1cc2ncn(-c3cc(OCc4cccs4)c(C(N)=O)s3)c2cc1OC,67.2,3.5,2.83,18,63.5,20.6,65.5,19.5,62.6,2.25,0.69,5.82,5.75,0.62,0.03,2,4.56,8.19,8.5,6.2
Clc1ccc(CNc2nccc(-c3cnn4ncccc34)n2)cc1,16.3,0.08,2.12,1.36,10.7,3.22,5.84,2.53,3.57,-0.31,1.18,-2.27,-0.13,0.78,0.67,-0.26,0.29,8.39,2.06,–
CN(C)c1ccc2c(c1)/C(=C/Nc1ccc(S(N)(=O)=O)cc1)C(=O)N2,70,2.52,6.25,18.1,63.6,44.2,71.7,32.3,68,0.49,20.2,4.25,2.53,-0.61,0.6,1.32,2.05,-3.51,-4.48,11.8
Fc1ccc(-c2ncn(CCCN3CCOCC3)c2-c2ccncc2)cc1,5.83,-0.25,0.32,1.73,2.89,1.3,4.22,-0.13,2.5,0.94,0.15,2.56,3.02,-0.59,-0.77,0.6,0.53,–,–,-0.97
NCc1ccc(-n2c(-c3nonc3N)nc3cnccc32)cc1,20.3,8.09,8.5,11.2,16.3,9.89,19.6,10.2,13.1,0.95,-0.73,12,11.4,3.24,4.52,5.94,6.83,–,-2.63,-1.38
COc1cccc(-n2cnc3c(N/N=C/c4ccncc4)ncnc32)c1,16.9,-0.13,-0.71,2.27,16.9,3.6,7.14,4.46,7.42,0.98,-2.88,2.37,1.58,-1.03,-0.99,-1.14,0.31,6.09,10.8,5.99
NC(=O)c1cc(-c2ccncc2)cc(-c2ccccc2)c1N,32.3,6.3,5.89,11.2,26.1,3.19,6.8,3.96,3.58,-0.07,-1.56,7.55,6.44,2.07,2.41,7.15,6.71,1.02,2.18,-0.84
O=C(Nc1n[nH]c2cc(-c3ccccc3)ccc12)C1CC1,74.2,4.67,3.62,21.4,64.5,4.78,6.38,5.18,6.35,-2.61,-4.03,7.59,7.76,1.44,2.41,5.22,6.01,0.11,-0.04,5.51
COc1ccc(-c2ccc3c(NC(=O)C4CC4)n[nH]c3n2)cc1,33,2.82,2.1,5.24,21.8,2.12,4.96,2.09,5.21,-1.38,1.05,2.82,2.7,-1.11,-0.84,3.36,3.17,-5.83,-4.91,2.86
CCC(=O)Nc1ccc(C)c(-c2ccc(C(=O)NCC3CC3)cc2)c1,5.43,3.72,2.87,7.03,5.64,2.76,3.12,3.02,2.84,-1.82,-3.71,3.98,9.02,0.42,0.8,2.56,3.37,-0.07,-2.96,-8.71
Cc1nnc(-c2ccc(C)c(-c3ccc(C(=O)NCc4ccc(Cl)cc4)cc3)c2)o1,5.28,6.35,4.13,5.42,5.04,3.28,4.86,4.12,5.51,-1.19,0.59,7.92,6.11,1.55,1.24,4.16,4.01,–,-2.54,-4.24
C[C@@H](Oc1cc(-n2cnc3ccc(OCC4CCN(C)CC4)cc32)sc1C(N)=O)c1ccccc1Cl,11.6,6.35,5.61,6.3,10.1,14.8,56.7,11.7,39.7,-8.39,–,9.41,11.3,3.01,3.81,6.02,6.85,5.72,7.38,–
CCc1nccc2c1nc(-c1nonc1N)n2CC,6.31,1.12,1.54,3.5,3.84,-1.14,-0.39,–,–,-1.4,-1.83,3.29,3.71,0.74,1.13,0.51,1.09,–,–,3.51
COc1cc(Nc2ncc3c(C)nc(-c4cccc(Oc5ccccc5)c4)n3n2)cc(OC)c1OC,5.36,2.88,9.12,1.96,2.84,5.41,6.48,5.14,4.82,-0.33,-2.15,4.4,3.74,1.49,1.12,2.09,4.11,1.86,4.51,-2.06
CS(=O)(=O)CCNCc1ccc(-c2ccc3ncnc(Nc4ccc(OCc5ccccc5)c(Br)c4)c3c2)o1,6.29,1.96,1.78,4.51,5.24,2.67,2.76,4.32,5.08,-0.82,-1.33,5.64,8.98,0.93,1.63,5.05,4.4,1.46,0.13,-8.08
CCS(=O)(=O)c1ccc(OC)c(Nc2ncc(-c3ccccc3Cl)o2)c1,24.2,-0.28,0.4,4.25,22.4,1.96,5.89,1.11,2.6,1.19,1.46,-0.73,-1.58,1.78,0.49,-0.53,0.98,3.82,17.3,-6.91
NS(=O)(=O)c1ccc(N/N=C2\C(=O)Nc3ccc(C(=O)NCCCn4ccnc4)cc32)cc1,52.1,10.7,38,9.83,41.5,28.6,75.5,22.2,70,-0.28,6.6,4.13,11.5,0.82,2.78,4.22,5.04,–,-1.29,-2.98
COc1cc(Nc2ncc3c(C)nc(-c4cccc(C(F)(F)F)c4)n3n2)cc(OC)c1OC,34,4.45,10.7,10.5,29.2,7.12,17.8,6.69,13.2,0.97,5.84,6.01,8.56,1.46,2.81,3.31,7.5,5.75,15.9,-0.28
COc1ccc(C2=C(N3CCc4ccccc43)C(=O)NC2=O)cc1,12.6,5.11,4.03,7.89,11,7.03,7.64,6.94,6.17,-0.57,2.06,7.07,7.47,1.61,1.57,4.96,5.37,4.64,2.28,3.36
COc1cc(Nc2ncc(-c3ccccc3)o2)cc(OC)c1OC,26.4,-0.87,0.69,0.26,17.3,-2.33,0,-4.02,-1.87,-0.19,-4.83,-0.3,-0.52,-1.31,-0.61,-1.91,-0.07,-0.92,7.2,-5.44
O=C(Nc1n[nH]c2cc(-c3cc(F)ccc3F)ccc12)C1CC1,58.7,4.62,4.19,11.6,45.7,1.85,4.03,2.46,3.81,-1.29,-1.14,5.03,5.57,0.42,2.22,2.86,2.97,3.42,-2.05,2.84
COc1cc(N2CCN(C(C)C)CC2)ccc1Nc1nc(Nc2ccc(F)cc2C(=O)NC[C@@H](O)CO)c2cc[nH]c2n1,13.6,6.5,5.77,7.5,12,4.86,6.99,6.36,7.9,-1.23,-2.64,4.77,11.8,1.33,1.54,4.85,6.19,2.5,-2.48,5.3
C[C@@H](Oc1cc(-n2cnc3ccc(OC4CCN(C)CC4)cc32)sc1C(N)=O)c1ccccc1Cl,7.81,1.83,2.54,6.26,5.92,4.68,19.5,6.85,13.4,-3.27,–,5.45,7.26,1.74,2.5,5.07,10.3,4.34,5.61,–
